Assay results from PubChem BioAssay AID652192 (Johns Hopkins Ion Channel Center, 2013).
Entries with a potency or affinity are not part of this list.

Biological target: Potassium voltage-gated channel subfamily KQT member 2 (Rattus norvegicus) (UniProt O88943)
Assay: block of rat KCNQ2 potassium channel – cell-based, FluxOR thallium flux, concentration-response, selectivity assay for TASK1 inhibitor project, SAR follow-up (AID 652192)
Conditions: KCNQ2 cell line, FluxOR thallium flux fluorescence; series mostly up to 30 µM; flux ratio, lower = inhibition: at the top concentration;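 active = peak inhibition of the KCNQ2 potassium channel over 30% at some tested dose, with a fitted dose response curve; inactive = no inhibition at any dose, or no curve fitted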

Chain of Potassium voltage-gated channel subfamily KQT member 2 (Rattus norvegicus) (O88943 whole entry, looked up): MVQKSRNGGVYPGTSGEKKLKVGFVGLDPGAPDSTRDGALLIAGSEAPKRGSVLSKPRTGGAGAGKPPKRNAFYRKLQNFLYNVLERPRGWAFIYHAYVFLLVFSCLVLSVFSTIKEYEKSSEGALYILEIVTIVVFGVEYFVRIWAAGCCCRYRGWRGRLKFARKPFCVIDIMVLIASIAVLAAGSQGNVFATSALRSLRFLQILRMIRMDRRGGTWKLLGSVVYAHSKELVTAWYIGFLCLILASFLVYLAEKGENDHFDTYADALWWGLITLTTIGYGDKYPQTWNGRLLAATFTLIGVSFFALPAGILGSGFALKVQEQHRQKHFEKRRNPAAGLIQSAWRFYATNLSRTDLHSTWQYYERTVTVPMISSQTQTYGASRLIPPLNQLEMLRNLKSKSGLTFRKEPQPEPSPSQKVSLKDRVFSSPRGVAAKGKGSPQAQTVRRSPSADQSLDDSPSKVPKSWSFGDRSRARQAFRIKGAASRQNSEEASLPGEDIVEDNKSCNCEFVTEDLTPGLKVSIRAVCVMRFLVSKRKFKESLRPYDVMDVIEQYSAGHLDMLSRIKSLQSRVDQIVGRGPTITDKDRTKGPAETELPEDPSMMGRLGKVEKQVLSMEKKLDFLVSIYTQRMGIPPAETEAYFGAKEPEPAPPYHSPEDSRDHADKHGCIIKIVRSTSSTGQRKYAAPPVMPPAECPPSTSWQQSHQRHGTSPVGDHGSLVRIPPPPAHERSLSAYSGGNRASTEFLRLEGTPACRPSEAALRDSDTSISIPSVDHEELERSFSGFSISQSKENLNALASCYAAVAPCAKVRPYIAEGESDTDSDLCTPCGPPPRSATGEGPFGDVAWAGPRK

Flux ratio, lower = inhibition, inactive:
COc1ccccc1NC(=O)c1cccc(NC(=O)C2CCCCC2)c1 0.175
Cc1cccc(S(=O)(=O)Nc2cccc(NC(=O)c3ccccc3)c2)c1 0.195
Cc1cccc(C(=O)Nc2cccc(NC(=O)c3ccccc3)c2)c1 0.441
CCOc1ccccc1NC(=O)c1cccc(NC(=O)c2ccc(Cl)cc2)c1 0.181
COc1ccccc1NC(=O)c1cccc(NC(=O)c2ccccc2OC)c1 0.172
COc1ccccc1NC(=O)c1cccc(NC(=O)CC2CCCC2)c1 0.162
Cc1cccc(C(=O)Nc2cccc(NC(=O)c3ccc(C(F)(F)F)cc3)c2)c1 0.16
Cc1cccc(C(=O)Nc2cccc(NC(=O)c3cccs3)c2)c1 0.169
COc1ccccc1NC(=O)c1cccc(NC(=O)c2ccccc2C(F)(F)F)c1 0.178
O=C(Nc1cccc(NC(=O)c2cccc(Cl)c2)c1)c1ccccc1 0.143
Cc1ccc(C(=O)Nc2cccc(NC(=O)c3ccccc3)c2)cc1 0.143
COc1ccccc1C(=O)Nc1cccc(NC(=O)c2ccccc2C)c1 0.166
CCOc1ccccc1NC(=O)c1cccc(NC(=O)c2cccc(Cl)c2)c1 0.168
CCOc1ccccc1C(=O)Nc1cccc(NC(=O)c2ccccc2OC)c1 0.173
Cc1cccc(C(=O)Nc2cccc(NC(=O)c3ccccc3C(C)C)c2)c1 0.166
CCOc1ccccc1NC(=O)c1cccc(NC(=O)c2ccccc2C(F)(F)F)c1 0.183
O=C(Nc1cccc(NC(=O)c2cccs2)c1)c1ccccc1 0.191
CCOc1ccccc1NC(=O)c1cccc(NC(=O)CC2CCCCC2)c1 0.163
